High-throughput results as filed in PubChem BioAssay.
Shown is part of a subset that was picked to be rich in hits.
AmpC no deterg: qHTS Inhibitors of AmpC Beta-Lactamase (assay without detergent); P00811; AmpC nitrocefin hydrolysis, absorbance 480 nm, 0.0001% Triton; Potency, µM (highest dose often 57.1 µM), actives largely listed as inhibitors; actives 0.52% (n = 330,000); AID 485341, 2010; note: nearly all actives have a fitted effect of over 20% in size
Target sequence (P00811 whole entry, looked up): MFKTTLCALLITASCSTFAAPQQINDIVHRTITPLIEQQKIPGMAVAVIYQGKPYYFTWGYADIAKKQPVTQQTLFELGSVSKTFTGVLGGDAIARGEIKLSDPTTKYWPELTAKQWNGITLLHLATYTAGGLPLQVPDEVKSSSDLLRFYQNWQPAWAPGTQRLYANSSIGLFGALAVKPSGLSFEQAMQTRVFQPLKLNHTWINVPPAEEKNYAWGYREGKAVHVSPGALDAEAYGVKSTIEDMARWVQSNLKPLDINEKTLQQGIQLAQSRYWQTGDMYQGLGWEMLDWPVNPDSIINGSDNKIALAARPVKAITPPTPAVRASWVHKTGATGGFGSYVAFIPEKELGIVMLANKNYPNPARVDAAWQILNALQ
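20 mM phosphate pH 7.0 + 0.01% (detergent screen) or 0.0001% Triton X-100; 5.3 nM AmpC reagent; cpd preinc 15 min RT; nitrocefin (800 uM stock) to start; A480 q20 s × 4 min; Activity was normalised to no-enzyme and no-compound control wells.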
AmpC detergent: qHTS Inhibitors of AmpC Beta-Lactamase (assay with detergent); actives 0.041% (n = 370,000); P00811; AmpC hydrolysis of nitrocefin, absorbance 480 nm, 0.01% Triton; Potency, µM (top dose mostly 114 µM), hits mostly inhibitors; note: nearly all actives have a fitted effect of over 25% in size
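AmpC (5.3 nM in the dispensed reagent) in 20 mM phosphate pH 7.0 with 0.01% (detergent screen) or 0.0001% Triton X-100 was preincubated with compounds for 15 min at room temperature. Nitrocefin was then added from an 800 uM solution, and hydrolysis was followed at 480 nm.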
Cycloheximide cs: Cycloheximide Counterscreen for Small Molecule Inhibitors of Shiga Toxin; cell reporter, cycloheximide protein synthesis inhibition counterscreen; max response, %; actives 12% (n = 300,000); in the data active = max response mostly above about 13%, no sharp cut-off; inactive = mostly below about 14%; note: read at 38.3 µM for the half of the compounds with a filed dose
SARS PLP yeast: qHTS of Yeast-based Assay for SARS-CoV PLP. S. cerevisiae expressing SARS-CoV PLpro, growth rescue. actives 0.19% (n = 330,000). Potency, µM (doses to about 32.9 µM), actives largely listed as activators; calls by dose curve; note: nearly all actives have a fitted effect of over 55% in size
Shiga toxin inh: A qHTS for Small Molecule Inhibitors of Shiga Toxin; actives 9.2% (n = 290,000); Vero cells, Shiga toxin protein synthesis inhibition reporter; inhibition, % at 38.7 µM; in the data active = inhibition mostly above about 28%, no sharp cut-off; inactive = mostly below about 43%
AMA1 RON2 block: qHTS for Inhibitors of AMA1-RON; Towards Development of Antimalarial Drug Lead: Primary Screen; Plasmodium falciparum AMA1 (3D7) - RON2 peptide interaction; AlphaScreen AMA1-biotinylated RON2 peptide binding; Potency, µM (doses to about 58.2 µM), actives largely listed as inhibitors; actives 0.2% (n = 360,000); AID 720542, 2013; note: nearly all actives have a fitted effect of over 45% in size
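AMA1 (3D7) with his tag at 25 nM final met compounds first, then biotinylated RON2 peptide at 25 nM; detection used donor plus acceptor beads, 10 µg/mL apiece, read by AlphaScreen after 30 min at room temperature.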
Hits are given with their value; . = inactive; ? = inconclusive; / = no result given; [ ] = another dose, or the depositor's remark. Unless noted, calls come from the whole dose curve; as a rule, active = well fitted curve in the direction sought with a large enough effect; inconclusive = small, poorly fitted or top-dose-only effect, or another doubt; inactive = no such curve, though single readings can be large; an effect the other way counts as inactive or inconclusive.

SMILES | AmpC no deterg | AmpC detergent | Cycloheximide cs | SARS PLP yeast | Shiga toxin inh | AMA1 RON2 block
Cc1ccc2nc(NCc3ccccc3)c(C#N)cc2c1 | . | . | . | . | . | .
COc1ccc(C)cc1NC(=O)C(Sc1nnc(Nc2ccccc2F)s1)c1ccccc1 (stereo not given) | 3.5µM | . | 11 | . | . | .
O=C(Nc1ccc(Cl)c(Cl)c1)N1CCOCC1 | . | . | . | . | 37 | .
COc1ccc2nc(NC(=O)CSc3ccccc3)sc2c1 | . | . | 57 | . | 138 | .
Cc1ccc(O)c(CNc2cccc(C)n2)c1 | . | ? | . | . | . | .
CCn1c(C)c(C2=CCN(S(=O)(=O)c3ccccc3)CC2)c2ccccc21 | 18µM | . | . | . | . | .
COc1ccc(/C=C/C(=O)Nc2cccc(F)c2)cc1 | / | . | / | / | / | /
Cc1ccc(C)c(N2CCN(C(=O)CCS(=O)(=O)c3ccc4c(c3)NC(=O)CO4)CC2)c1 | . | . | . | . | . | .
CCOC(=O)C1(Cc2ccc(OC)cc2)CCN(C(=O)c2cccc3nccnc23)CC1 | . | . | . | . | . | .
CC(Cc1ccccc1)NC(=O)c1ccc(N)cc1 (stereo not given) | . | . | 37 | . | 62 | .
COc1ccc(-c2cc3ccccc3oc2=O)cc1NC(=S)NC(=O)c1ccc2c(c1)OCCO2 | . | ? | 63 | . | 115 | .
CCCCC(=O)Nc1cc(C)c(NC(=O)c2cccs2)cn1 | . | . | . | . | . | .
Cc1ccc2nc(SCC(=O)NC3CCCC3)nc(=O)n2c1 | ? | ? | / | . | / | .
CC1(C(=O)NS(=O)(=O)C2CC2)CCN(C(=O)c2ccc3ccccc3n2)C1 (stereo not given) | / | / | / | / | / | .
Cc1cc(C(=O)NC2CCCC2)on1 | . | . | . | . | . | .
COc1cc(/C=C/C(=O)O)cc(S(=O)(=O)N2CCCc3ccccc32)c1OC | . | . | 12 | . | . | .
CCCc1cc(-c2ccc(O)c(OCC)c2)c(C#N)c(N)n1 | . | . | . | . | . | .
COc1ccc(Cc2nnc(NC(=O)CS(=O)(=O)c3ccc(C)cc3)s2)cc1OC | . | . | . | . | . | .
COCCCNC(NC(=O)c1ccc(Br)cc1)C(Cl)(Cl)Cl (stereo not given) | . | . | . | . | . | .
Cc1ccc(NC(=O)c2ccc(CSc3nccc(C)n3)cc2)cc1 | . | . | . | . | . | .
CN(CC(=O)Nc1ccc(Cl)c(S(=O)(=O)N(C)C)c1)Cc1ccccc1 | . | . | 40 | . | 73 | .
COc1ccc2nc(/N=C(\N)NC(=O)C(C)(C)C)nc(C)c2c1 | . | . | 30 | . | 42 | .
CC(Cc1ccccc1)NC(=O)NC(C)Cc1ccccc1 (stereo not given) | . | . | 29 | . | 69 | .
CCC(CC)c1nnc(NC(=O)CSCc2c(C)noc2C)s1 | / | / | / | / | / | .
COc1ccccc1NC(=O)CNC(=O)c1ccc([N+](=O)[O-])cc1 | .[2.29 µM] | . | . | . | . | .
SMILES | AmpC no deterg | AmpC detergent | Cycloheximide cs | SARS PLP yeast | Shiga toxin inh | AMA1 RON2 block
COc1ccc(C(=O)NC(=S)NCc2ccco2)cc1OC | . | . | . | . | . | .
CCc1cc(C(=O)O)c(NC(=O)/C=C/c2ccc(OC)cc2)s1 | . | . | 32 | . | . | .
COc1ccc(S(=O)(=O)NCc2ccc(C(=O)NCCCN3CCCC(C)C3)cc2)cc1 (stereo not given) | . | . | . | . | . | .
O=C(Nc1ccc(S(=O)(=O)N2CCOCC2)cc1)c1ccc([N+](=O)[O-])o1 | . | . | 19 | . | 61 | .
COCCNC(=O)c1ccc(N2CCCCC2)c(NS(=O)(=O)c2ccc(C)cc2)c1 | . | . | 16 | . | . | .
CCCc1c(-c2cccc(Br)c2)ncn1Cc1cccc(-c2ccccc2)c1 | / | / | / | / | / | .
CCOC(=O)C1=C(C)NC(C)=C(C(=O)OCC)C1c1cccs1 | . | . | . | . | . | .
O=C(CSc1ccccn1)Nc1nc2ccc(Br)cc2s1 | . | ? | 25 | . | . | .
CC(=O)N1CCc2c(sc3c2c(=O)n(-c2ccc(F)cc2)c(=O)n3Cc2cc(C)ccc2C)C1 | / | . | / | / | / | /
